In PubChem BioAssay AID435022 (Sanford-Burnham Center for Chemical Genomics, 2010) one finds inhibition data, which are given here for 90 molecules.

Molecules are shown by their SMILES. Where “and” joins values, the source holds several entries; their conditions need not be identical. Equal entries are not always repeated. The whole screen tested about 330,000 compounds, of which about 1,100 (0.33%) were called active. Rule as the data show it: active = inhibition above about 35%; inactive = the rest. For the sample, actives were picked, then their nearest neighbours and some compounds at random. More than one record can exist for a structure, and the calls need not agree.

The test can be described thus: inhibitors of PMA/ionomycin-induced NF-kB reporter, 697 cells, primary screen, B-cell NF-kB inhibitor project, cell-based, luminescence, uHTS (AID 435022). The conditions noted are these: 697 B-cell NF-kB luciferase reporter, 16 h, at 4 µM, stronger effect = higher value. A general note: A reporter such as luciferase makes a cellular process visible.
As for `CC(C)(C)c1ccc(OC2=CS(=O)(=O)c3ccccc32)cc1`, the inhibition (usually the relative decrease from the control value, in per cent) was -29.9% (inactive).

As to `O=C(NCc1ccccc1CN1CCCC1)C1CCN(S(=O)(=O)c2ccc(Cl)cc2)CC1`, the inhibition was -7.16% (inactive).

With `NCCCC[C@@H]1NC(=O)[C@H](CCC(=O)O)NC(=O)c2cc([N+](=O)[O-])cc(I)c2NCC[C@@H](C(N)=O)NC1=O`, the inhibition is 18.3% (inactive).

Regarding `Cc1cccc(Nc2nc(NCCO)nc(N3CCCC3)n2)c1`, the inhibition was 4.82% (inactive).

Consider `CCOC(=O)c1cc2c(=O)n3ccccc3nc2n(CC(C)C)c1=NC(=O)c1c(-c2c(F)cccc2Cl)noc1C`, for which the inhibition is 36.5% (active).

As for `CCCCc1nnc(NC(=O)CSc2nc(N)cc(=O)[nH]2)s1`, the inhibition was 13.3% (inactive).

Take `O=C(CN1C(=O)c2ccccc2S1(=O)=O)NC1CCCCC1`: the inhibition was 9.89% (inactive).

Turning to `CC(=O)N(OCc1ccc(OC(C)C)c(Cl)c1)C(C)=O`, the inhibition is -2.83% (inactive).

As to `O=C(NCCCN1CCOCC1)c1cc(-c2cccc(O)c2)on1`, the inhibition was 14.1% (inactive).

For the molecule `Cc1ccc(Cn2c(SCC(=O)N/N=C/c3ccccc3OCC(=O)O)nc3ccccc32)cc1`, the inhibition was 3.74% (inactive).

For the molecule `CCOC(=O)C1CCN(C(=O)C2CCCN(S(=O)(=O)c3ccc(OC)c(Cl)c3)C2)CC1` (stereo not given), the inhibition is -44.7% (inactive).

Consider `CCn1c(O)c(N=NC2=NC(=O)CS2)c2cc(C)ccc21`, for which the inhibition is 44.4% (active).

For the molecule `CC(=O)c1nc(N2C(=O)C3CC=C(C)CC3C2=O)sc1C` (stereo not given), the inhibition is 23.1% (inactive).

For `CNc1ccc([N+](=O)[O-])cc1C(=O)O`, the inhibition is -7.67% (inactive).

For the molecule `CCOc1ccc(C(c2c(C)[nH][nH]c2=O)c2c(C)[nH][nH]c2=O)cc1OCC`, the inhibition was 35.5% (active).

Consider `CCN1C(=O)[C@H]2[C@@H](c3ccc(C)cc3)N3C(=O)N(c4cccc(Br)c4)C(=O)[C@@]3(CC)[C@H]2C1=O`, for which the inhibition is -2.44% (inactive).

Take `O=C(Cn1cnc2ccccc2c1=O)NNC(=O)c1ccccc1F`: the inhibition is 1.67% (inactive).

In the case of `Cc1ccc(O)c(NC(=O)COc2cc(C)ccc2C)c1`, the inhibition was 40.5% (active).

With `CCn1c(O)c(N=NC(=O)c2cccc(S(=O)(=O)N3CCCCC3)c2)c2ccccc21`, the inhibition is -4.54% (inactive).

On to `O=C(CSc1nc(Nc2ccccc2)nc(N2CCOCC2)n1)Nc1cc(Cl)ccc1O`, for which the inhibition is -4.18% (inactive).

For the molecule `O=C1c2ccccc2S(=O)(=O)N1Cc1c(F)cccc1Cl`, the inhibition is -1.55% (inactive).

As to `CCN(CCCNC(=O)CSc1cc(=O)n(C)c2cc(Cl)ccc12)Cc1ccccc1`, the inhibition was 2.99% (inactive).

`CN(CC(=O)NCc1ccncc1)S(=O)(=O)c1ccc(Br)cc1`: the inhibition was 12.7% (inactive).

With `CCCCC(CC)CNC(=O)C(=O)C1C(=O)Nc2ccccc21` (stereo not given), the inhibition was 13.5% (inactive).

Take `C[C@@H]1C[C@@H]2O[C@H]2/C=C\C=C\C(=O)Cc2c(Cl)c(O)cc(O)c2C(=O)O1`: the inhibition is 83.8% (active).

Consider `CCOc1ccc(NC(=O)CN(C)C(=O)c2cccc(S(=O)(=O)N3CCCC3)c2)cc1OCC`, for which the inhibition was 10.1% (inactive).

For the molecule `Cc1n[nH]c(C)c1S(=O)(=O)N1CCCC(C(=O)Nc2ccc(Br)cc2)C1` (stereo not given), the inhibition was -12.3% (inactive).

For the molecule `CC(C)(C)c1cnnn1-c1ccc([N+](=O)[O-])cc1`, the inhibition is 12.8% (inactive).

For the molecule `COC1(C2=NCCN2)COc2ccccc2O1` (stereo not given), the inhibition was 17.1% (inactive).

As for `Cc1ccnc2nc(C(=O)OCC(=O)N(CC(C)C)CC(C)C)nn12`, the inhibition was 6.38% (inactive).

Consider `Cc1ccc(-c2c[n+](CC(=O)Nc3ccccc3)c3n2CCC3)cc1`, for which the inhibition is -7% (inactive).

As for `Cc1nc2ccccc2c(=O)n1-c1ccc(F)c(NC(=O)c2cccs2)c1`, the inhibition was -10.2% (inactive).

For the molecule `Cc1ccc(C)c(NC(=O)CN(C)C(=O)COc2ccc3ccccc3c2)c1`, the inhibition was 1.04% (inactive).

As for `COC(=O)c1cc(OC)c(OC)cc1NC(=O)C1CCCO1` (stereo not given), the inhibition was 6.92% (inactive).

Take `COc1ccc(OCC(=O)NN2Cc3ccccc3C2=N)cc1`: the inhibition was 0.554% (inactive).

Regarding `CCOC(=O)C1=C(O)/C(=C/c2cc(C)n(-c3ccccc3)c2C)N=C1C`, the inhibition was -12.5% (inactive).

As for `COc1cc(/C=C2/SC(=S)N(Cc3ccccc3)C2=O)cc(OC)c1O`, the inhibition is 18.2% (inactive).

On to `COc1cc(C(=O)NCc2nnc(SCC(=O)c3ccc(Cl)cc3)o2)cc(OC)c1OC`, for which the inhibition was 7.7% (inactive).

On to `O=C(Nc1ccc(-c2csc(Nc3cccc(C(F)(F)F)c3)n2)cc1)c1cccc(C(F)(F)F)c1`, for which the inhibition was -26.3% (inactive).

For the molecule `COCCNC(=O)C1CCN(C(=O)C2CC(=O)N(c3ccc(C)cc3)C2)CC1` (stereo not given), the inhibition is -0.961% (inactive).

`CC(=O)c1cnc(SCC(=O)O)nc1C`: the inhibition is 10% (inactive).

Turning to `Cc1cc2ccccc2n1CCC(=O)O`, the inhibition is 13.8% (inactive).

Turning to `Cc1cc(Nc2cc(N3CCN(C)CC3)nc(Sc3ccc(NC(=O)C4CC4)cc3)n2)n[nH]1`, the inhibition was 37% (active).

`CC[n+]1cc(C)ccc1/C=C/c1ccc(N(C)C)cc1`: the inhibition is 42.6% (active).

For `COc1ccc(CNC(=O)Cc2ccc(-c3ccccc3)cc2)cc1OC`, the inhibition was 8.2% (inactive).

`OCCN1CCN(C(=S)c2ccc(-c3ccccc3)cc2)CC1`: the inhibition is 55.1% (active).

As for `CCOC(=O)Cc1cc(=O)[nH]c(=O)[nH]1`, the inhibition is -9.76% (inactive).

`NC(=O)CC(NC(=O)Cc1cccc2ccccc12)c1ccc(NCc2cc(F)ccc2F)c([N+](=O)[O-])c1` (stereo not given): the inhibition is 9.25% (inactive).

With `Cc1c(Cl)cnc(NC(=O)COC(=O)C2CCCC2)c1Cl`, the inhibition was 2.7% (inactive).

Turning to `O=C(NCCCN1CCOCC1)c1cc(-c2ccc(Cl)cc2)on1`, the inhibition was 46.3% (active).

For `CC(=O)Nc1ccc(C(=O)CSc2nnc(Cc3ccccc3)o2)cc1`, the inhibition is 8.22% (inactive).

Consider `CC(Sc1nc2c([nH]c3ccccc32)c(=O)n1C)c1ccccc1` (stereo not given), for which the inhibition was -2.36% (inactive).

`O=C(CN1CCN(c2ccc(O)cc2)CC1)NC1CCCc2ccccc21` (stereo not given): the inhibition was 6.1% (inactive).

On to `CC1CCN(C(NC(=O)c2ccco2)C(=O)c2ccccc2)CC1` (stereo not given), for which the inhibition was -1.98% (inactive).

Turning to `C=CCn1c(C)cc(C2=NNC(=NCC)SC2)c1C`, the inhibition was 37.3% (active).

For `O=C(Nc1ccc2c(c1)OCO2)C1CC(c2c(F)cccc2Cl)=NO1` (stereo not given), the inhibition is 10.7% (inactive).

For `COc1cccc(Oc2ccc(N)cc2)c1`, the inhibition was -22.3% (inactive).

On to `O=C(c1ccco1)N1CCN(CC(=O)N(C2CCCCC2)C2CCS(=O)(=O)C2)CC1` (stereo not given), for which the inhibition was -18.1% (inactive).

Regarding `O=C(CS(=O)(=O)Cc1ccccc1)Nc1cccnc1`, the inhibition is -24.8% (inactive).

Regarding `COc1ccccc1NC(=O)C1=C(C)Nc2nnnn2C1c1cccc(Br)c1` (stereo not given), the inhibition is -22.3% (inactive).

For `CCOC(=O)CSc1nnc(CNC(=O)c2cccs2)n1-c1ccccc1`, the inhibition was 9.72% (inactive).

For `COc1cc(N=Cc2c(O)[nH]c3ccccc23)cc(OC)c1OC`, the inhibition is 45.5% (active).

As to `O=C(C1CCC1)N1CCN(S(=O)(=O)c2ccc([N+](=O)[O-])cc2)CC1`, the inhibition was 38.2% (active).

Consider `CN(C)CCCn1c(SCCN2C(=O)c3ccccc3C2=O)nc2ccccc2c1=O`, for which the inhibition was -8.89% (inactive).

As to `COc1ccc2cc(CCl)c(Cl)nc2c1`, the inhibition was -1.58% (inactive).

In the case of `CN(C)C(=O)CCc1ccc2c3c([nH]c2c1)[C@]1(CCC2CCCC2)[C@@H](C(=O)N2CCOCC2)C[C@H](CC(=O)NCc2ccco2)C(=O)N1CC3`, the inhibition is 13.5% (inactive).

On to `COc1ccc(NC(=O)c2sccc2SCC#N)cc1`, for which the inhibition is 0.298% (inactive).

As for `CC1CCCN(C(=O)CN2C(=O)c3ccccc3S2(=O)=O)C1` (stereo not given), the inhibition was -17.2% (inactive).

Take `COC(=O)C1=C(C(=O)c2ccc(C)cc2)C(c2ccccc2)n2nnnc2N1` (stereo not given): the inhibition was 36.7% (active).

Turning to `COc1ccc(CNC(=O)C2CCCC2)cc1`, the inhibition was 9.55% (inactive).

Regarding `C[C@@H]1O[C@@H](OC[C@H]2O[C@@H](Oc3c(-c4ccc(O)cc4)oc4cc(O)cc(O)c4c3=O)[C@H](O)[C@@H](O)[C@@H]2O)[C@H](O)[C@H](O)[C@H]1O`, the inhibition is 3.19% (inactive).

`Cc1cc(C(=O)O)c(S(C)(=O)=O)s1`: the inhibition is 4.07% (inactive).

As to `Cc1ccccc1C(=O)NNC(=O)CN1C(=O)c2ccccc2C1=O`, the inhibition is 8.67% (inactive).

In the case of `COc1ccc(NC(=O)Nc2ccc3c(c2)C(=O)N([C@H](C)CO)C[C@H](C)[C@@H](CN(C)C(=O)Nc2ccc4c(c2)OCO4)O3)cc1`, the inhibition is -1.97% (inactive).

Turning to `Cc1cnc(C(=O)Oc2cccc(Cl)c2Cl)cn1`, the inhibition is 9.86% (inactive).

`Cc1ccc(/C=C2/SC(=S)N(CCC(=O)NCCCN3CCOCC3)C2=O)cc1`: the inhibition is -16.3% (inactive).

As for `COc1ccc(CCNC(=S)N2CCN(S(=O)(=O)c3ccc(F)cc3)CC2)cc1`, the inhibition was -1.95% (inactive).

For the molecule `COc1ccc(/C=C2\SC(=S)N(CCC(=O)Nc3ccccn3)C2=O)cc1OC`, the inhibition is 47.5% (active).

`Cc1cc(=O)oc2c(C(=O)c3ccccc3)c(OCC(N)=O)ccc12`: the inhibition was -14.5% (inactive).

`Cc1ccc(C(=O)C[n+]2cc(-c3ccccc3)n3c2CCCCC3)cc1`: the inhibition was 38.8% (active) and 16% (inactive).

Consider `CNC(=O)c1ccc(NC(=O)c2cccc(C(F)(F)F)c2)cc1`, for which the inhibition is 40.3% (active).

On to `O=C(CSc1nc(-c2ccccc2)cs1)Nc1cccc([N+](=O)[O-])c1`, for which the inhibition is 1.61% (inactive).

`C=CCOc1ccc(/C=C2\SC(=S)N(CCC(=O)O)C2=O)cc1`: the inhibition is 62.4% (active).

For `COc1ccc(CNc2nc(NCc3ccc(OC)cc3)c3ncn(C4CCCC4)c3n2)cc1`, the inhibition is -55.3% (inactive).

In the case of `CC(C)(C)C(=O)NCCCNc1ccc([N+](=O)[O-])cc1`, the inhibition was 14.1% (inactive).

As for `COc1ccc(CNC(=O)c2ccc(Br)s2)cc1OC`, the inhibition is -2.07% (inactive).

In the case of `CN(C(=O)CC(NC(=O)c1ccccc1)(c1ccccc1)c1ccccc1)c1ccccc1`, the inhibition is 12% (inactive).

As to `CCCC(C)NC(=O)C1CCN(C(=O)C2CC(=O)N(c3ccc(C)cc3)C2)CC1` (stereo not given), the inhibition is 10.2% (inactive).

`CN1CCN(C(=O)CCc2nc(-c3ccc(Cl)cc3)no2)CC1`: the inhibition is -2.08% (inactive).

`CCCCCCCCCCOC(=O)C[N+](C)(C)CC1CCCCC1O` (stereo not given): the inhibition is 10.5% (inactive).
